Assays:
Experiment in all cases: log2 ratio of Biotin-Ahx-Ub-VS probe labelling (fragment/DMSO); higher = less target engagement (more negative = stronger competition), active = hit call of the paper (q ≤ 0.05, log2 ratio ≤ -1)
Conditions in all cases: compound concentration: 200 uM; treatment time: 3 h
[1] = target: T1, USP19 (UniProt O94966)
T1 sequence (whole entry): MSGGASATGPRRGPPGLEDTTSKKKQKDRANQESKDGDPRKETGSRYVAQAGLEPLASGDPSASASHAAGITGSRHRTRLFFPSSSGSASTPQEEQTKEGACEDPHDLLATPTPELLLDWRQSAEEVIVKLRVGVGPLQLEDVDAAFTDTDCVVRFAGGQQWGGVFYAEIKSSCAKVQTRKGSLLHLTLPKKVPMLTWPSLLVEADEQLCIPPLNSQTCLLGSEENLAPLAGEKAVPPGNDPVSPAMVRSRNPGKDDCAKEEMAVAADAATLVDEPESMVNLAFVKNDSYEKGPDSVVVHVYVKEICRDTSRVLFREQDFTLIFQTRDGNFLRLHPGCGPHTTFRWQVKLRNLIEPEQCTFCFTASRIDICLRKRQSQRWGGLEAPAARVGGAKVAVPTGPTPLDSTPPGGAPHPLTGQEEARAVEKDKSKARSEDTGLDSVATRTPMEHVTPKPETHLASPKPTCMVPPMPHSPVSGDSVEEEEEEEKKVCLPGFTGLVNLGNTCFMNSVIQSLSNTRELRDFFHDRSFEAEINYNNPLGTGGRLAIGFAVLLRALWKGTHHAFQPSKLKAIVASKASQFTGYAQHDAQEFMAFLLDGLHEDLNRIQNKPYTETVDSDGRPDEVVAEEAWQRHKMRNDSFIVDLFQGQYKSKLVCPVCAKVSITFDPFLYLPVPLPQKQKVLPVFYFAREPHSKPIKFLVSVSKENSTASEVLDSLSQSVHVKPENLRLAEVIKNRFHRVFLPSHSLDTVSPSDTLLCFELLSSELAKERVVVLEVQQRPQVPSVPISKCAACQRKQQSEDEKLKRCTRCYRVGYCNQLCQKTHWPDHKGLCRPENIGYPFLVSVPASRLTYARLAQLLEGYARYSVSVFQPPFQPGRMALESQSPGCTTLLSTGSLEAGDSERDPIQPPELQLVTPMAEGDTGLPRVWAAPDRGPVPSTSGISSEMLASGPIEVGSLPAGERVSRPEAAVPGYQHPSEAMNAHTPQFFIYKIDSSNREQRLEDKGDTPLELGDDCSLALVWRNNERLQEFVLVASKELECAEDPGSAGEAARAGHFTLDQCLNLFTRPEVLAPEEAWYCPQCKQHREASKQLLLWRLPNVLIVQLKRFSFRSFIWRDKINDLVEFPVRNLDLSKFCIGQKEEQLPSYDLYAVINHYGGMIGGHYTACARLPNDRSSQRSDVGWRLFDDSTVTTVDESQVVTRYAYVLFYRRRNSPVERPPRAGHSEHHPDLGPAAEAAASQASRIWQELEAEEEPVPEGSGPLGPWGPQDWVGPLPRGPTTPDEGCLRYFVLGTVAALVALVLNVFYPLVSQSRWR
How it was run: (§1)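 The table lists average log2 ratios of fragment over vehicle, from an unpaired t-test on global-median-normalised Spectronaut label-free quantities. Proteins with ≥2 unique peptides were used. Samples were HEK293T lysate (495 µg) treated in triplicate with fragment at 200 µM or vehicle for 3 h, then with Biotin-Ahx-Ub-VS (0.5 µM final) for 1 h, with labelled DUBs NeutrAvidin-enriched and run by diaPASEF LC-MS/MS.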

[2] = target: T2, USP22 (UniProt Q9UPT9)
T2 sequence (whole entry): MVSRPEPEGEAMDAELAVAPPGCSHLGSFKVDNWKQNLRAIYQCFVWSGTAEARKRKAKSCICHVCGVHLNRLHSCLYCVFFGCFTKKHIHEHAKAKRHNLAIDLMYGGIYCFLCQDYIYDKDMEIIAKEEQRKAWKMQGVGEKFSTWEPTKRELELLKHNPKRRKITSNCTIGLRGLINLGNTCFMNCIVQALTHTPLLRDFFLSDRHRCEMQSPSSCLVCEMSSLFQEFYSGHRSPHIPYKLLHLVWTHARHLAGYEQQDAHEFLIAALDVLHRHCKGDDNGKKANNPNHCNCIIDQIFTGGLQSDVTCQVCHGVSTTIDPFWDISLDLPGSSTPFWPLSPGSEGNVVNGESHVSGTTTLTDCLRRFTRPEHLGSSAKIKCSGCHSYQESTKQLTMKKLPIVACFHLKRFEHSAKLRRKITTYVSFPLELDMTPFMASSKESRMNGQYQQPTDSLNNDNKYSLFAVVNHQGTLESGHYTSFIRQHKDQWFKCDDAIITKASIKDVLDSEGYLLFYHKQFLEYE
How it was run: as §1

[3] = target: USP24 (UniProt Q9UPU5)
How it was run: as §1

[4] = target: T3, USP25 (UniProt Q9UHP3)
T3 sequence (whole entry): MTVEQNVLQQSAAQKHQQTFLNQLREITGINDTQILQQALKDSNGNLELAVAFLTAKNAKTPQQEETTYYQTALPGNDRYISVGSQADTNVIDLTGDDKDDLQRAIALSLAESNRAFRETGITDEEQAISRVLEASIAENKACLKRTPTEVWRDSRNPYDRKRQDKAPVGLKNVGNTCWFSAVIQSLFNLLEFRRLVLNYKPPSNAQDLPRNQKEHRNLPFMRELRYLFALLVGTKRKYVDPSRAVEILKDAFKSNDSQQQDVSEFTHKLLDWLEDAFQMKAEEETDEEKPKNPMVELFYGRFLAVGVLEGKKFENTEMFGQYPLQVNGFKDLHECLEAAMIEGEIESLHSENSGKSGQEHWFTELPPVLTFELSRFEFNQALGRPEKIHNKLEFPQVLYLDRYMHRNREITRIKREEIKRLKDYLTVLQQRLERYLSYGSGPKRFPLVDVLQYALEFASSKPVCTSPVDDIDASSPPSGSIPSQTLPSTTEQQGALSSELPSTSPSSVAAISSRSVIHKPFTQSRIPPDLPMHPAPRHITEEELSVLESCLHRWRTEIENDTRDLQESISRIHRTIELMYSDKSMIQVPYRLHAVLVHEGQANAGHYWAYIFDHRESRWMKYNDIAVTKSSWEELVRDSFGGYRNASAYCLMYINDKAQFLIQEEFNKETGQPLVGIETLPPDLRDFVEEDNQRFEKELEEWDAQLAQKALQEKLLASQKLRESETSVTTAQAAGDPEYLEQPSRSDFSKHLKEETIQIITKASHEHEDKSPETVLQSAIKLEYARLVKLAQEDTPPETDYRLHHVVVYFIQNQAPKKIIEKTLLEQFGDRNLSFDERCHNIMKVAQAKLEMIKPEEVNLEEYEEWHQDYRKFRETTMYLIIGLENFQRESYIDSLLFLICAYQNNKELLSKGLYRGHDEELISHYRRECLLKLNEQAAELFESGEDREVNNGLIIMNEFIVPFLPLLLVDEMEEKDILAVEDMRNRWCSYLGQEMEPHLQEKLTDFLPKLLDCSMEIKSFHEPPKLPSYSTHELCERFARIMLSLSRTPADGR
How it was run: as §1

[5] = target: T4, USP28 (UniProt Q96RU2)
T4 sequence (whole entry): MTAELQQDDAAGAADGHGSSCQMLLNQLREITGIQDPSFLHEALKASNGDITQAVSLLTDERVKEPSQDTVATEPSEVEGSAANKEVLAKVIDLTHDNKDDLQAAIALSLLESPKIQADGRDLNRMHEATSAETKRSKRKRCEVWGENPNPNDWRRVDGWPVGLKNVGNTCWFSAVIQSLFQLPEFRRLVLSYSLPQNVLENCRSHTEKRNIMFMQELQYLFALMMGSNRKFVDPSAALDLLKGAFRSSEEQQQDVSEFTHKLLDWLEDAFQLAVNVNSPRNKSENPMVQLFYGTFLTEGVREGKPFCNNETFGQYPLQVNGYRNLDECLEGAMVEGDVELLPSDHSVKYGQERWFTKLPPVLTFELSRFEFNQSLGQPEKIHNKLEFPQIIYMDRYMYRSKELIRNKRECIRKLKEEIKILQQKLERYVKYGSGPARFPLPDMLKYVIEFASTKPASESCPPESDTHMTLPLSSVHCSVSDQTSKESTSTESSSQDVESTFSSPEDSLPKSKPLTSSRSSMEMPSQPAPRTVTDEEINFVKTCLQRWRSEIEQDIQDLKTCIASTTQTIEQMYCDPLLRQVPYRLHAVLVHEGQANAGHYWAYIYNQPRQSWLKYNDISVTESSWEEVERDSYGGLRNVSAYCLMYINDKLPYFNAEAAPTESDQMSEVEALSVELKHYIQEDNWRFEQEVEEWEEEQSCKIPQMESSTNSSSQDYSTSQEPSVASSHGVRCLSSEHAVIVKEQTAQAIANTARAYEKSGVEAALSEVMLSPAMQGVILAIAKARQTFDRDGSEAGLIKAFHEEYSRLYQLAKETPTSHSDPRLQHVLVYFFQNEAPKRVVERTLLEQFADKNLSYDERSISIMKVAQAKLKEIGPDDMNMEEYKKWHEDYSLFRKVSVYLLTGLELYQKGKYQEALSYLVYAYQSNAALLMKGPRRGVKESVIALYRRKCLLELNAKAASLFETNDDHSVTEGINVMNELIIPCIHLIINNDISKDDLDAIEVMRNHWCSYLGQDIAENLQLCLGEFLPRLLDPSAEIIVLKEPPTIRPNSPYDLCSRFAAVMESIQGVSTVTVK
How it was run: as §1

Measured: log2 ratio of Biotin-Ahx-Ub-VS probe labelling

Chain of USP24 (Q9UPU5 whole entry): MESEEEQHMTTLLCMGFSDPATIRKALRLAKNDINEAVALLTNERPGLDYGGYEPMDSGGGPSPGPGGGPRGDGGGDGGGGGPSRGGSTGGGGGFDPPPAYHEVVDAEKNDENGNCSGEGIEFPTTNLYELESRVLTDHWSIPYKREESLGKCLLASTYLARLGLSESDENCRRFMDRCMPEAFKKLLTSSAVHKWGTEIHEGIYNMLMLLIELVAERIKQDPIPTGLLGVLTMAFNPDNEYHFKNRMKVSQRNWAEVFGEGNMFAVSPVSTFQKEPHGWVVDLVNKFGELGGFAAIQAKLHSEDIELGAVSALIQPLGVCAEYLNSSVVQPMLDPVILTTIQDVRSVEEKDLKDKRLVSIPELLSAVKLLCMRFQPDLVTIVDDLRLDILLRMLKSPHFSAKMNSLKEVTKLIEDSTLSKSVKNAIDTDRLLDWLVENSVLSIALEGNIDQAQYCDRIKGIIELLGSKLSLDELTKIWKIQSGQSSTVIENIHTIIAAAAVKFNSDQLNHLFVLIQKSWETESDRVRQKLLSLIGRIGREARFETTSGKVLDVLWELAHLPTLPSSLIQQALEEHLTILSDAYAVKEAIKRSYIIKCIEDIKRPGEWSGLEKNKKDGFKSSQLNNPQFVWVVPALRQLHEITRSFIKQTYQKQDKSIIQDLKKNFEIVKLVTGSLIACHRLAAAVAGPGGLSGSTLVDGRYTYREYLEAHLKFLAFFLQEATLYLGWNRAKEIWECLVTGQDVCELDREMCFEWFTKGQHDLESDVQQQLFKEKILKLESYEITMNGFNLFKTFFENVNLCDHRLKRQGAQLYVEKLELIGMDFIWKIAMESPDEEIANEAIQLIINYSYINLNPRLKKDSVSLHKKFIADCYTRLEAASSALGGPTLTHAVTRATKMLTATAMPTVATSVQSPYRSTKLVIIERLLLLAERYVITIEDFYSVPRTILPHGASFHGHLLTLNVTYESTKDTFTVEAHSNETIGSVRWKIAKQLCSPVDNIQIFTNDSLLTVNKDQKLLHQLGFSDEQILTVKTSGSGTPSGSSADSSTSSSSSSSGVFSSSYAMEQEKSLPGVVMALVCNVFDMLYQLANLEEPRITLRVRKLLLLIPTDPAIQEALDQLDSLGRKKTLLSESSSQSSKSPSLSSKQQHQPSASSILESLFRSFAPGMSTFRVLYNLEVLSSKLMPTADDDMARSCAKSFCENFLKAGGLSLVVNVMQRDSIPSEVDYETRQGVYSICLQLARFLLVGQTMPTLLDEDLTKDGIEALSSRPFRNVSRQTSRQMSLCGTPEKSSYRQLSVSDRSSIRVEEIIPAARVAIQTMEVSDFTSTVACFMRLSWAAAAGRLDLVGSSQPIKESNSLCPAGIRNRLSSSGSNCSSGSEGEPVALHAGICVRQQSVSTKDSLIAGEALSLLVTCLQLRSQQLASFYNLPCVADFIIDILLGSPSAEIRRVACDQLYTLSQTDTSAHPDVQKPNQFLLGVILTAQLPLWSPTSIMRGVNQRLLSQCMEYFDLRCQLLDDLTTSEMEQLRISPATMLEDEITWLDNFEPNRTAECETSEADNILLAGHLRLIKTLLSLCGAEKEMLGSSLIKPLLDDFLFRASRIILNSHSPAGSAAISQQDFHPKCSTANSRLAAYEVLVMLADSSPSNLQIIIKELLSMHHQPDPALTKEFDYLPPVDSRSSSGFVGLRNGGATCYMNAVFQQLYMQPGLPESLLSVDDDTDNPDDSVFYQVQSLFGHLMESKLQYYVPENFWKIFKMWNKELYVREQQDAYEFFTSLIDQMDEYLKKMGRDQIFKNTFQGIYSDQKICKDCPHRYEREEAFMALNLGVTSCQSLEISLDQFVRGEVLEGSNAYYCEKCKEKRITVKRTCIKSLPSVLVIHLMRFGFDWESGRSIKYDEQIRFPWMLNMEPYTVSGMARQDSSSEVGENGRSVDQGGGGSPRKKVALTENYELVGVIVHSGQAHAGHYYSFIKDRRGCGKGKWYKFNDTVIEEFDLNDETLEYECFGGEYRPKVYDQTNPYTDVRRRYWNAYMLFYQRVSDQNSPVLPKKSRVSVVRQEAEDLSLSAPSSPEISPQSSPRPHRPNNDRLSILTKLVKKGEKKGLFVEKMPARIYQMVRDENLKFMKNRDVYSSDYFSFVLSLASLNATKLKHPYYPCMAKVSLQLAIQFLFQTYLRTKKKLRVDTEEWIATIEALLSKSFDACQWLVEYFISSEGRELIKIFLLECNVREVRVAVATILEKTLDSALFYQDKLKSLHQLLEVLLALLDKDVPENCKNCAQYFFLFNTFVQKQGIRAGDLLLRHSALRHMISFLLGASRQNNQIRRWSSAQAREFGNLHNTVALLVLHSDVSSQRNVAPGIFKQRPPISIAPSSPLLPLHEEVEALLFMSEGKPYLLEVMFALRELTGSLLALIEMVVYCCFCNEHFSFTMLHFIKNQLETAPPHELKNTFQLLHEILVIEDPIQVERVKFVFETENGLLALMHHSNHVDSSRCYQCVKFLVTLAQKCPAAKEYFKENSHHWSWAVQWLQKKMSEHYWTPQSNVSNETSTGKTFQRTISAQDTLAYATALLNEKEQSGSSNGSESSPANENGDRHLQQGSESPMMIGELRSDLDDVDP

Cc1cccc(C(CNC(=O)CCl)N2CCOCC2)c1.Cl (stereo not given)
inactive: [1] 0.101 | [2] -0.00636 | [3] 0.135 | [4] -0.355 | [5] -0.0645

— the supplement of paper PMC11732987, “Enantioselective OTUD7B fragment discovery through chemoproteomics screening and high-throughput optimisation” (Communications Chemistry, 2025)
